Sampled rows, rich in hits. Any-hit rate of the full collection: about 32%.
CYP2C9 activ = human CYP2C9 activators, primary screen, biochemical, luminescence; actives 1.4% (n = 96,000); activation factor at 5 µM; recombinant CYP2C9, luciferin-H conversion; hits give high values; factor 1 = untreated enzyme, 0 = blocked; Cytochrome P450 2C9 (Homo sapiens), P11712;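 active = activation factor of 2 or more for CYP2C9 at a 5 µM dose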;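 note: 0 = sulfaphenazole-blocked wells and 1 = vehicle-only wells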
CYP2C19 act = human CYP2C19 activators, primary screen, biochemical, luminescence. activation factor at 5 µM. 96,000 tested, under 10 active. recombinant CYP2C19, luciferin-H EGE luminescence; hits give high values; 0 = fully inhibited enzyme, 1 = untreated enzyme;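 active = activation factor of at least 2 at 5 µM in the primary screen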;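 note: 0 = wells with 2.5 mM tranylcypromine and 1 = vehicle-only wells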
Target sequence (P33261 whole entry, looked up): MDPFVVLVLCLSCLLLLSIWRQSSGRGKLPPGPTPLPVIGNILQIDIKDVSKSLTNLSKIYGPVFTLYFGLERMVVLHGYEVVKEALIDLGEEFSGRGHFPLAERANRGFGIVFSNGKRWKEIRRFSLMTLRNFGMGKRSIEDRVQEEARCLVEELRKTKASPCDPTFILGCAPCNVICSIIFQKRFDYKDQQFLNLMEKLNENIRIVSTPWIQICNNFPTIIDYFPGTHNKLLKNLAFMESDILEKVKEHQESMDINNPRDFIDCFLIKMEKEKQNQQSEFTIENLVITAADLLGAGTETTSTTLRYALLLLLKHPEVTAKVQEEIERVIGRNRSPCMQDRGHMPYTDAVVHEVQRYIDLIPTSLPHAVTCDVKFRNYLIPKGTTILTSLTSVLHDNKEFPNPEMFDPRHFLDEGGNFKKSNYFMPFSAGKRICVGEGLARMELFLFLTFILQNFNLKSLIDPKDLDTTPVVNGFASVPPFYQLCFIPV
PostGolgi ctrl = growth inhibition of yeast control strain, primary screen, counter-screen for post-Golgi transport modulator project; efflux-deficient yeast background strain, growth absorbance A615, 16 h; inhibition, % at 10 µM; actives 5% (n = 98,000)
CYP2C19 inhib = blockers of cytochrome P450 2C19 activity – biochemical, luminescence, ADME assay, primary screen | P33261 | inhibition, % at 5 µM | CYP2C19 Supersomes, luciferin-H EGE luminescence, 30 min | AID 778, 2007 | actives 21% (n = 96,000);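 active = CYP2C19 inhibition above a set limit at 5 µM in the primary screen, cut at about 50% in these data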;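 note: plate controls were negative control wells for no effect and 2.5 mM tranylcypromine positive control for full effect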
PostGolgi yeast = phenotypic screen on post-Golgi transport, primary screen | post-Golgi transport phenotypic cell assay | inhibition, % at 10 µM | actives 0.9% (n = 98,000) | AID 739, 2007;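 note: yeast cells grown in 1536-well plates; yeast grown about 18 h at 30C before absorbance read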
CYP2C9 inh = blockers of cytochrome P450 2C9 activity – biochemical, luminescence, ADME assay, primary screen; inhibition, % at 5 µM; actives 20% (n = 96,000); P11712; CYP2C9 Supersomes, luciferin-H conversion;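 active = blocking of liver enzyme CYP2C9 beyond about 50% at 5 µM, limit read from the data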
The depositor's hits bear a star. Cut-off read from the data, not from the text of the source, unless noted: active = inhibition above about 30%; inactive = the rest.

Screening O=C(CSc1nnc(COc2ccccc2)n1Cc1ccco1)Nc1ccc2c(c1)OCCO2 returned CYP2C9 activ 0.9, CYP2C19 act 1, PostGolgi ctrl 3.6, CYP2C19 inhib -1.7, PostGolgi yeast -2.7 and CYP2C9 inh 11.4.
Screening CC(=O)Nc1ccc(S(=O)(=O)N2CCSC2c2ccccc2)cc1 (stereo not drawn) returned CYP2C9 activ 0.7, CYP2C19 act 0.4, PostGolgi ctrl 11.6, CYP2C19 inhib 59.1*, PostGolgi yeast -11.5 and CYP2C9 inh 31.0.
For COc1ccc(N=c2oc3c(OC)cccc3cc2C(=O)NCc2ccco2)c(OC)c1 the results were CYP2C9 activ 0.5, CYP2C19 act 0.7, PostGolgi ctrl -2.1, CYP2C19 inhib 30.1, PostGolgi yeast -2.7 and CYP2C9 inh 53.8*.
For Clc1ccc(-c2noc(CN3CCCC3)n2)cc1 the results were CYP2C9 activ 1, CYP2C19 act 0.4, PostGolgi ctrl 37.1*, CYP2C19 inhib 55.0*, PostGolgi yeast -1.1 and CYP2C9 inh 3.5.
Screening CC(C)COc1ccc(-c2nnc(-c3ccncc3)o2)cc1 returned CYP2C9 activ 0.6, CYP2C19 act 0.2, PostGolgi ctrl 3.3, CYP2C19 inhib 77.5*, PostGolgi yeast 2.6 and CYP2C9 inh 41.9.
Screening Cc1nnc(-c2ccccc2)c[n+]1[O-] returned CYP2C9 activ 1.4, CYP2C19 act 1.3, PostGolgi ctrl 6.1, CYP2C19 inhib -27.2, PostGolgi yeast 15.8 and CYP2C9 inh -35.0.
CCN(CC)c1nc(N2CCOCC2)c(C#N)c2c1CN(C)CC2 was read as CYP2C9 activ 0.4, CYP2C19 act 0.8, PostGolgi ctrl -0.3, CYP2C19 inhib 21.3, PostGolgi yeast 0.0 and CYP2C9 inh 55.6*.
COc1ccc(OC)c(S(=O)(=O)n2nnc3ccccc32)c1 was read as CYP2C9 activ 1.8, CYP2C19 act 0.4, PostGolgi ctrl 8.6, CYP2C19 inhib 59.4*, PostGolgi yeast 5.2 and CYP2C9 inh -76.8.
`COc1ccc(-c2c(C)n([O-])c(C)c(C)[n+]2=O)cc1` gave CYP2C9 activ 1, CYP2C19 act 1, PostGolgi ctrl -1.4, CYP2C19 inhib -4.3, PostGolgi yeast 26.1 and CYP2C9 inh -4.4.
`O=C(O)C1C2CCC(O2)C1C(=O)NCc1ccncc1` (stereo not drawn) gave CYP2C9 activ 0.7, CYP2C19 act 0.7, PostGolgi ctrl 8.9, CYP2C19 inhib 34.8, PostGolgi yeast -0.3 and CYP2C9 inh 30.4.
Screening O=C1CCc2cc(S(=O)(=O)NCCC(=O)N3CCN(c4cccc(Cl)c4)CC3)ccc2N1 returned PostGolgi ctrl 5.2 and PostGolgi yeast -5.9.
O=C(NCCN1CCOCC1)c1cc(S(=O)(=O)NCCCN2CCCC2=O)ccc1Cl was read as CYP2C9 activ 1.3, CYP2C19 act 1.2, PostGolgi ctrl 2.0, CYP2C19 inhib -23.5, PostGolgi yeast -0.5 and CYP2C9 inh -33.2.
`CCOC(=O)C(CCc1nnc(N)s1)C(=O)OCC` gave CYP2C9 activ 0.8, CYP2C19 act 0.9, PostGolgi ctrl -2.2, CYP2C19 inhib 10.0, PostGolgi yeast 1.1 and CYP2C9 inh 18.8.
Screening O=C(Nc1ccc2c(c1)nc1n2CCOC1)c1ccccc1 returned CYP2C9 activ 1, CYP2C19 act 1, PostGolgi ctrl -2.0, CYP2C19 inhib -0.6, PostGolgi yeast -3.9 and CYP2C9 inh -0.2.
`Cc1cccc2sc(NC(=O)CCNS(=O)(=O)c3cccc4nonc34)nc12` gave CYP2C9 activ 0.4, CYP2C19 act 0.3, PostGolgi ctrl 1.2, CYP2C19 inhib 72.3*, PostGolgi yeast -3.7 and CYP2C9 inh 57.8*.
`CC(C)OC(=O)CCCN1C(=O)c2ccc(N)cc2C1=O` gave CYP2C9 activ 1.2, CYP2C19 act 0.3, PostGolgi ctrl -1.2, CYP2C19 inhib 74.3*, PostGolgi yeast -2.4 and CYP2C9 inh -18.0.
`CCC(=O)NC1(C(F)(F)F)C(=O)Nc2c1c(=O)[nH]c(=O)n2Cc1ccco1` (stereo not drawn) gave CYP2C9 activ 1.1, CYP2C19 act 1.1, PostGolgi ctrl 5.4, CYP2C19 inhib -14.1, PostGolgi yeast -3.4 and CYP2C9 inh -8.0.

Bioassay records (PubChem BioAssay)
